Several values for one entry are separate records, joined by “and”; a condition that tells them apart may be missing. Identical values can stand only once. Unmarked numbers belong to inactive results. Activity calls are given as the source filed them.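 The calls were made as follows: active = inhibition at or above 50% relative to wild type and mutant plate controls; inactive = inhibition below 50%.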
Assay: inhibitors of Chlamydomonas gravitaxis, primary screen, whole organism, Chlamydomonas reinhardtii, WT vs cilia-less mutant, absorbance, 96-well (AID 463189);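 also: 0% = wild type cc124 cells in DMSO and 100% = ciliumless bld1 mutant cells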
Conditions: OD600 absorbance, 2 days, at 10 µM, hits give high values

Structure (SMILES) | inhibition
CC12CCC3C(CCC4=C(O)C(=O)CCC43C)C1CCC2=O (stereo not drawn) | 12.9%
Clc1ccc(C(c2ccc(Cl)cc2)n2cc[n+](CC(OCc3ccc(Cl)cc3Cl)c3ccc(Cl)cc3Cl)c2)cc1 (stereo not drawn) | 133% (active)
CC(C)c1cccc(C(C)C)c1O | -3.28%
COc1ccc2c(c1)C13CCCCC1C(C2)N(C)CC3 (stereo not drawn) | 6.06%
c1ccc2nc(N3CCNCC3)ccc2c1 | 4.23%
CC(C)CC(NP(=O)(O)O[C@@H]1O[C@@H](C)[C@H](O)[C@@H](O)[C@H]1O)C(=O)NC(Cc1c[nH]c2ccccc12)C(=O)O (stereo partly drawn) | 5.76%
Cc1sc2ccccc2c1CC1=NCCN1 | 20.7%
COc1ccccc1N1CCNCC1 | 6.65%
O=C(CCCN1CCC2(CC1)C(=O)N(CCc1ccc(N=C=S)cc1)CN2c1ccccc1)c1ccc(F)cc1 | 2.53%
CCCN1CCC[C@@H](c2cccc(C#N)c2)C1 | 9.39%
CP(=O)(O)CCCN | 3.64%
O=S1(=O)N(CCN2CC=C(c3c[nH]c4cc(F)ccc34)CC2)c2cccc3c2N1CCC3 | -4.93%
Cc1c(C(=O)c2cccc3ccccc23)c2cccc3c2n1[C@H](CN1CCOCC1)CO3 | 9.81%
CC1=NN=C(c2ccc(N)cc2)c2cc3c(cc2C1)OCO3 | -2.8%
NCCc1c[nH]c2ccc(C(N)=O)cc12 | 4.98%
NN=C(N)N | 15.6% and 6.1%
COc1cc(CCN)ccc1O | 2.21%
CCCN1CCc2cccc3c2[C@H]1Cc1ccc(O)c(O)c1-3 | 0.62%
Oc1ccc2c3c1O[C@H]1c4[nH]c5c(c4C[C@@]4(O)[C@@H](C2)N(CC2CC2)CC[C@]314)C[C@@]1(O)[C@H]2Cc3ccc(O)c4c3[C@@]1(CCN2CC1CC1)[C@H]5O4 | -0.992%

Structure (SMILES) | inhibition
C[C@]12CC[C@H](OS(=O)(=O)O)CC1=CC[C@@H]1[C@@H]2CC[C@]2(C)C(=O)CC[C@@H]12 | 6.73%
C#CCN[C@H](C)Cc1ccccc1 | 20.4%
CN(N=O)c1cc(O)ccc1O | 2.32%
c1ccc2c(N3CCNCC3)cccc2c1 | 5.44%
CC(=O)NCCc1c[nH]c2ccccc12 | 7.09%
NC(CP(=O)(O)O)C(=O)O (stereo not drawn) | 5.89%
Cc1[nH]c2ccc(O)cc2c1CCN | 5.71%
C/C=C(/C)C(=O)O[C@H]1C(C)=C2[C@H]([C@@H]1OC(=O)CCCCCCC)[C@@](C)(OC(C)=O)C[C@H](OC(=O)CCC)[C@@]1(O)[C@H]2OC(=O)[C@@]1(C)O | -1.82%
N#CC(C#N)=Cc1ccc([N+](=O)[O-])c(O)c1 | 2.16%
O=C1CCCN1CC#CCN1CCCC1 | 7.02%
C[N+]1(C)C2CCC1CC(OC(=O)c1c[nH]c3ccccc13)C2 (stereo not drawn) | 8.92%
C[C@@H]1O[C@@H](O[C@H]2C[C@@H](O)[C@]3(CO)[C@H]4[C@H](O)C[C@]5(C)[C@@H](C6=CC(=O)OC6)CC[C@]5(O)[C@@H]4CC[C@]3(O)C2)[C@H](O)[C@H](O)[C@H]1O | 6.79%
CCCN1CCc2cc(O)cc3c2[C@H]1Cc1ccc(O)c(O)c1-3 | 0.25%
CC(C)(O)[C@@H]1[C@H]2OC(=O)[C@@H]1[C@]1(O)C[C@H]3O[C@]34C(=O)O[C@H]2[C@]14C (tested in a mixture with another compound) | -1.93%
NCC#Cc1ccccc1 | 1.68%
CCCN(CCC)[C@@H]1CCc2ccc(O)cc2C1 | -3.45%
O=[N+]([O-])c1ccc2nc(N3CCNCC3)ccc2c1 | 14.2%
OC1CCCCC1N1CCC(c2ccccc2)CC1 (stereo not drawn) | 3.25%
NC(N)=Nc1ccc2[nH]c3c(c2c1)C[C@@]1(O)[C@H]2Cc4ccc(O)c5c4[C@@]1(CCN2CC1CC1)[C@H]3O5 | -0.588%
